Test results reported in PubChem BioAssay AID1159580 (chemical genetic matrix, 2015).
“And” between values parts separate entries of the source, which are not always exact repeats. Equal entries are not always repeated. Screen size: about 5,500 compounds; about 2,000 (36%) were called active. About 18% were inconclusive and are not listed. Rule as the data show it: active = normalized growth mostly below about 0.91 (no sharp cut-off); inconclusive = no clear call, values can overlap the other calls; inactive = mostly above about 0.92. Some of the results follow.

Assay: chemical genetic growth profiling, strain panel (AID 1159580);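 also: tested at 20 µM; growth read once vehicle control cultures reached saturation at 30 °C; 1 = growth at the plate median or of vehicle wells; lower values mean less growth of the strain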
Details: S. cerevisiae deletion strains, growth OD

Measured: normalized growth

NCCc1ccc(O)c(O)c1
inactive: locus YAL013W, strain DEP1, stronger effect = lower value 1 and 0.968 | locus YAL021C, strain ccr4, stronger effect = lower value 1.01 | locus YAL026C, strain drs2, stronger effect = lower value 1 | locus YAL030W, strain snc1, stronger effect = lower value 1.01 | locus YAL040C, strain CLN3, stronger effect = lower value 0.983 | locus YBL061C, strain skt5, stronger effect = lower value 0.998 | locus YBR009C, strain hhf1, stronger effect = lower value 0.978 | locus YBR021W, strain FUR4, stronger effect = lower value 0.999 | locus YBR023C, strain chs3, stronger effect = lower value 1 | locus YBR171W, strain sec66, stronger effect = lower value 0.997 | locus YBR229C, strain ROT2, stronger effect = lower value 1 | locus YBR231C, strain swc5, stronger effect = lower value 0.997 | locus YBR279W, strain paf1, stronger effect = lower value 1 | locus YCL011C, strain gbp2, stronger effect = lower value 0.981 | locus YCL016C, strain dcc1, stronger effect = lower value 0.991 | locus YCL029C, strain bik1, stronger effect = lower value 0.965 | locus YCL061C, strain MRC1 (second series), stronger effect = lower value 0.997 | locus YCL061C, strain MRC1, stronger effect = lower value 0.987 | locus YCL069W, strain vba3, stronger effect = lower value 0.981 | locus YCR088W, strain abp1, stronger effect = lower value 0.995 | locus YDL005C, strain med2, stronger effect = lower value 1 | locus YDL035C, strain GPR1, stronger effect = lower value 1.01 | locus YDL040C, strain nat1, stronger effect = lower value 1.01 | locus YDL074C, strain BRE1, stronger effect = lower value 0.978 | locus YDL101C, strain DUN1, stronger effect = lower value 0.988 | locus YDL134C, strain PPH21, stronger effect = lower value 1.04 | locus YDL185W, strain tfp1, stronger effect = lower value 0.979 | locus YDL192W, strain arf1, stronger effect = lower value 0.995 | locus YDR001C, strain nth1, stronger effect = lower value 1 | locus YDR069C, strain doa4, stronger effect = lower value 0.999 | locus YDR101C, strain arx1, stronger effect = lower value 1.01 | locus YDR137W, strain rgp1, stronger effect = lower value 1.03 | locus YDR150W, strain NUM1, stronger effect = lower value 0.992 | locus YDR159W, strain sac3, stronger effect = lower value 1.03 | locus YDR162C, strain NBP2, stronger effect = lower value 1 | locus YDR195W, strain ref2 1.01 | locus YDR297W, strain sur2, stronger effect = lower value 1 | locus YDR318W, strain mcm21, stronger effect = lower value 0.988 | locus YDR334W, strain swr1, stronger effect = lower value 0.996 | locus YDR335W, strain msn5, stronger effect = lower value 1.01 | locus YDR363W, strain ESC2, stronger effect = lower value 0.998 | locus YDR388W, stronger effect = lower value 1 | locus YDR392W, strain spt3, stronger effect = lower value 0.993 | locus YDR502C, strain sam2, stronger effect = lower value 0.998 | locus YEL003W, strain gim4, stronger effect = lower value 0.977 | locus YEL037C, strain rad23, stronger effect = lower value 1 | locus YEL061C, strain CIN8 (second series), stronger effect = lower value 1.02 | locus YEL061C, strain CIN8, stronger effect = lower value 0.997 | locus YER002W, strain NOP16, stronger effect = lower value 1.01 | locus YER015W, strain faa2, stronger effect = lower value 1.02 | locus YER016W, strain bim1, stronger effect = lower value 1 | locus YER110C, stronger effect = lower value 0.984 | locus YER111C, strain swi4, stronger effect = lower value 0.993 | locus YER155C, strain BEM2 (second series), stronger effect = lower value 1 | locus YER155C, strain BEM2, stronger effect = lower value 1 | locus YER167W, strain BCK2, stronger effect = lower value 0.995 | locus YFR010W, strain ubp6, stronger effect = lower value 0.984 | locus YGL078C, strain dbp3, stronger effect = lower value 1 | locus YGL086W, strain mad1, stronger effect = lower value 0.998 | locus YGL167C, strain pmr1, stronger effect = lower value 1.02 | locus YGL173C, strain kem1, stronger effect = lower value 0.98 | locus YGL227W, strain vid30, stronger effect = lower value 1 | locus YGL240W, strain doc1, stronger effect = lower value 1.01 | locus YGL248W, strain PDE1, stronger effect = lower value 0.961 | locus YGL253W, strain hxk2, stronger effect = lower value 0.989 | locus YGR135W, strain pre9, stronger effect = lower value 0.95 | locus YGR229C, strain SMI1, stronger effect = lower value 1.02 | locus YGR252W, strain gcn5, stronger effect = lower value 1.01 | locus YHR013C, strain ard1, stronger effect = lower value 0.993 | locus YHR027C, strain rpn1, stronger effect = lower value 1 | locus YHR030C, strain SLT2, stronger effect = lower value 1 and 1.04 and 1.03 | locus YHR079C, strain IRE1 (second series), stronger effect = lower value 0.994 | locus YHR079C, strain IRE1, stronger effect = lower value 1.03 and 1.04 | locus YHR094C, strain hxt1, stronger effect = lower value 0.996 | locus YHR129C, strain ARP1, stronger effect = lower value 1.01 | locus YHR142W, strain chs7, stronger effect = lower value 1 | locus YHR200W, strain rpn10, stronger effect = lower value 0.994 | locus YIL066C, strain RNR3, stronger effect = lower value 0.987 | locus YIL073C, strain SPO22, stronger effect = lower value 0.891 | locus YIL125W, strain kgd1, stronger effect = lower value 1 | locus YIR030C, strain dcg1, stronger effect = lower value 0.982 | locus YJL092W, strain hpr5, stronger effect = lower value 1.01 | locus YJL095W, strain BCK1 (second series), stronger effect = lower value 1.01 | locus YJL095W, strain BCK1, stronger effect = lower value 0.972 and 1.03 | locus YJL115W, strain asf1, stronger effect = lower value 1.01 | locus YJL129C, strain trk1, stronger effect = lower value 0.998 | locus YJL134W, strain LCB3, stronger effect = lower value 1 | locus YJL154C, strain vps35, stronger effect = lower value 1.01 | locus YJL164C, strain tpk1, stronger effect = lower value 1.01 | locus YJL166W, strain qcr8, stronger effect = lower value 1 | locus YJL168C, strain set2, stronger effect = lower value 1.01
